This note sets out measurements from PubChem BioAssay AID886 (National Center for Advancing Translational Sciences (NCATS), 2007).

Several values for one entry are separate records, joined by “and”; a condition that tells them apart may be missing. Equal entries are not always repeated. In all, about 73,000 compounds went through this assay and about 2,500 (3.4%) were called active. About 7% were inconclusive and are not listed. This excerpt belongs to a sample that is enriched for actives. A number with no mark means an inactive call. The call rests on the fitted dose curve; in most records, active means well fitted inhibition curve with a large enough effect; inconclusive means small, poorly fitted or top-dose-only effect; inactive means no such curve, though single readings can be large or run the other way.
On the % scale 0 is the no-effect control and ±100 the full control effect; potency means the concentration at half of the fitted maximal effect.

3-hydroxyacyl-CoA dehydrogenase type-2 (Homo sapiens), sequence (Q99714 whole entry, looked up): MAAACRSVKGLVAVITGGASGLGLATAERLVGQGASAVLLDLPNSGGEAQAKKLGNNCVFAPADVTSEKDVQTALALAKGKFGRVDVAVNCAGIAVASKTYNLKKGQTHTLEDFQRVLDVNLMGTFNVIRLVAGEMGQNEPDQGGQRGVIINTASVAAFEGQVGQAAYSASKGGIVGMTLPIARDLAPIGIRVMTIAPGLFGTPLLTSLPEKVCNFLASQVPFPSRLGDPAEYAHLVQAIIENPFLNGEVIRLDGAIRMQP
3-hydroxyacyl-CoA dehydrogenase type-2 (Homo sapiens), sequence (Q99714 whole entry, looked up): as above

The assay has as its target 3-hydroxyacyl-CoA dehydrogenase type-2 (Homo sapiens) (UniProt Q99714). Kind of assay: qHTS Assay for Inhibitors of HADH2 (Hydroxyacyl-Coenzyme A Dehydrogenase, Type II). Further: nearly all actives have a fitted effect of over 60% in size. The conditions noted are these: recombinant HADH2, NADH fluorescence, beta-hydroxybutyryl-CoA; series mostly up to 57.1 µM; activity change, negative = inhibition: at the top concentration. An excerpt:
Assay Overview: NIH Molecular Libraries Screening Centers Network [MLSCN] NIH Chemical Genomics Center [NCGC] Structural Genomics Consortium [SGC] Grant Number: None HADH2: Hydroxyacyl-Coenzyme A dehydrogenase, type II, was supplied by researchers at the Structural Genomics Consortium, Oxford University lab (PI Udo Oppermann). The mitochondrial enzyme 17-hydroxysteroid dehydrogenase type 10 (HSD17-10) previously classified as type II hydroxyacyl-CoA dehydrogenase (HADH2) catalyzes the NAD+ dependent oxidation of a variety of substrates including acyl-CoAs, androgens and neurosteroids as well as bile acids(Shafqat N, Marschall HU, Filling C, et al. Biochemical Journal. 2003;376(Pt 1):49-60). The role in neurodegeneration by binding to amyloid-peptide led to its identification (Oppermann UC, et al FEBS Letters. 1999;451(3):238-242 and Yan SD, et al. Nature. 1997;389(6652):689-695), and mutations in its gene appear to be causative for 2-methyl-3-hydroxybutyryl-CoA dehydrogenase deficiency (Ofman R, et al. American Journal of Human Genetics. 2003;72(5):1300-1307). The enzyme was produced by E.coli fermentation as His-tagged recombinant for the purpose of X-ray structure determination, and had been mass-spectrometry characterized. Inhibition of HADH2 activity was screened by utilizing beta-hydroxybutyryl coenzyme A as an electron donor and NAD+ as an electron acceptor/cofactor. An increase in the fluorescence intensity due to conversion of NAD+ to NADH was used to measure the enzyme activity.
Assay Protocol: Buffer: 100 mM Tris-HCl pH 9.0, containing 0.01 % Tween-20. Reagents/Controls: Buffer in columns 3 and 4 as negative control (no enzyme). Substrate/cofactor solution: 1 mM NAD+ and 90 uM beta-hydroxybutyryl coenzyme A (Sigma-Aldrich, St. Louis, MO) final concentrations dispensed throughout the plate. Enzyme: 20 nM HADH2 final concentration in columns 1, 2, 5-48. Column 1 is neutral (100% activity). Column 2 contained titration of apomorphine (Sigma-Aldrich, A 4393, PubChem CID 2215, top concentration 500 uM, then 1:2 dilution in duplicate) Assay Steps: Three uL of enzyme were dispensed to 1536-well Greiner black solid bottom plates. Compounds and controls (23 nL) were transferred via Kalypsys PinTool. The plates were incubated for 15 min at room temperature, and then 1 uL of substrate/cofactor solution was added to start the reaction. The plates were immediately transferred to and read every 30 seconds for 4 min on ViewLux High-throughput CCD imager (Perkin-Elmer) using 360 nm excitation and 450 nm emission fluorescence protocol. The fluorescence intensity difference between the last and the first time points was used to compute reaction progress.
Consider `COc1ccc(N2CCN(C3CC(=O)N(c4ccc5c(c4)OCCO5)C3=O)CC2)cc1` (configuration not stated), for which the “activity change, negative = inhibition” value was 8.93%.

On to `CCOC(=O)c1cc2ccccc2nc1C`, for which the “activity change, negative = inhibition” value is 3.8%.

Turning to `Cc1ccc(NC(=O)c2cccc(N(C)C)c2)cc1NC(=O)c1ccc(O)cc1`, the “activity change, negative = inhibition” value was -1.28%.

Regarding `O=c1c2cc3c(=O)n(CC4CCCO4)c(=O)c3cc2c(=O)n1CC1CCCO1` (configuration not stated), the “activity change, negative = inhibition” value is 6.36%.

As for `Cn1c(=S)c2[nH]c(SCCCc3ccccc3)nc2n(C)c1=O`, the activity change, negative = inhibition was 7.85% [at 11.4 µM].

For `CCCC(=O)Nc1cccc(-c2cn3ccsc3n2)c1`, the “activity change, negative = inhibition” value is 5.86%.

In the case of `C[C@@H]1C[C@H]2[C@@H]3C[C@H](F)C4=CC(=O)C=C[C@@]4(C)[C@]3(F)[C@H](O)C[C@]2(C)[C@@]1(O)C(=O)CO`, the activity change, negative = inhibition was 1.79% [at 25.6 µM].

For the molecule `CN1CCC2(CC1)CCN(S(=O)(=O)c1ccccc1)CC2`, the “activity change, negative = inhibition” value was 1.8%.

In the case of `CCCc1[nH]nc2c1C(C1CC=CCC1)C(C#N)=C(N)O2` (configuration not stated), the “activity change, negative = inhibition” value is -5.39%.

For `CN1CCC(CNC(=O)c2ccc(-n3c(=O)c(=O)[nH]c4ccccc43)cc2)CC1`, the “activity change, negative = inhibition” value is -0.499%.

For the molecule `Cc1csc(NC(=O)NC2(C(F)(F)F)Oc3ccccc3O2)n1`, the Potency was 2 µM (active).

In the case of `CCC1=C/C(=C\c2ccc3c(c2)OCO3)C(=O)S1`, the Potency is 31.6 µM (active).

Turning to `COc1cccc(Cn2c(=O)c(CCc3ccccc3)nc3cnc(N(C)C)nc32)c1`, the “activity change, negative = inhibition” value is 9.43%.

For the molecule `O=C(Nc1cccnc1)c1ccc2c(c1)OCO2`, the “activity change, negative = inhibition” value is -0.811%.

Turning to `c1ccc2sc(SCCSc3nc4ccccc4s3)nc2c1`, the activity change, negative = inhibition is 16.5% [at 11.4 µM].

Turning to `c1ccc(Oc2ccccc2)cc1`, the “activity change, negative = inhibition” value was 4.03%.

As to `Cc1ccc(S(=O)(=O)c2c(N)n(C)c3nc4ccccc4nc23)cc1`, the Potency is 31.6 µM (active).

In the case of `COc1ccc2nccc(C(=O)O)c2c1`, the activity change, negative = inhibition is 10.9% [at 25.6 µM].

Consider `CN1CCCc2cc(C#N)c(=O)[nH]c21`, for which the Potency is 3.16 µM (active).

`CN1CCN(CC(=O)C23CC4CC(CC(C4)C2)C3)CC1`: the “activity change, negative = inhibition” value was 1.99%.

As to `COc1ccc(-c2oc3cc(OC)ccc3c2C(=O)c2ccc(C#N)cc2)cc1`, the “activity change, negative = inhibition” value was 2.77%.

In the case of `CC(=O)Nc1cccc(-c2cnc3ccccc3n2)c1`, the “activity change, negative = inhibition” value was 12.1%.

On to `O=C(CSc1nnc(-c2ccc(NS(=O)(=O)c3ccccc3)cc2)o1)NCC1CCCO1` (configuration not stated), for which the “activity change, negative = inhibition” value was -10.8%.

`COC(=O)[C@@]1(Cc2ccc(F)cc2)[C@@H]2[C@@H](CC(=O)[C@H]2CC(=O)C(=O)N2CCCC2)CN1C(=O)c1ccccc1`: the “activity change, negative = inhibition” value is -3.47%.

Regarding `CC(C)NC(=O)N1CC[C@@]2(CCCN(C(=O)c3cccn3C)C2)C1`, the “activity change, negative = inhibition” value was 6.58%.

As for `CN(C)CCCNC(=O)c1ccc2[nH]c3ccccc3c2c1`, the Potency was 25.1 µM (active).

In the case of `COCCCn1c2nc3ccccc3nc2c2c(=O)n(Cc3ccc(Cl)cc3)c(C)nc21`, the “activity change, negative = inhibition” value was 12%.

With `O=C(NCCc1ccc(Cl)cc1)C1CC(=O)N(C2CCCCC2)C1` (configuration not stated), the “activity change, negative = inhibition” value was 3%.

For `CCOc1ccc(-c2nnc3ccc(SC)nn23)cc1`, the “activity change, negative = inhibition” value was 9.93%.

For `CCOC(=O)c1sc(=S)n2c1[nH]c(=O)c1ccc(C(=O)OC)cc12`, the Potency was 1 µM (active).

Turning to `CCN1C(=O)/C(=C2/Sc3ccccc3N2CCCS(=O)(=O)O)SC1=S`, the Potency is 20 µM (active).

Turning to `C[C@@H](c1ccccc1)N1C(=O)[C@H]2[C@H]3[C@H](O)[C@H](O)C/C(=N/OC[C@@H](O)COCc4ccco4)[C@@H]3CC[C@@H]2C1=O`, the activity change, negative = inhibition is 7.28% [at 11.4 µM].

For the molecule `O=C(OCC(COC(=O)c1ccccc1)(COC(=O)c1ccccc1)COC(=O)c1ccccc1)c1ccccc1`, the “activity change, negative = inhibition” value was 0.505%.

In the case of `C[C@]1(C(=O)NCCc2c[nH]c3ccccc23)C=C[C@@H](Cc2ccccc2)N1C(=O)c1ccccc1`, the “activity change, negative = inhibition” value is 7.45%.

Take `COC(=O)[C@@]1(Cc2ccccc2)[C@H]2c3cc(C(=O)N(C)C)n(CCSCCO)c3C[C@H]2CN1C(=O)c1ccccc1`: the “activity change, negative = inhibition” value is 6.25%.

`O=c1[nH]c(=O)c2nc3ccccc3nc2[nH]1`: the “activity change, negative = inhibition” value is -14%.

For the molecule `O=C(O)c1nccnc1C(=O)Nc1ccc(Br)cn1`, the “activity change, negative = inhibition” value is -0.545%.

As for `CC(=O)Oc1cccc(N2C(=O)CC(Nc3ccc(N4CCOCC4)cc3)C2=O)c1` (configuration not stated), the Potency is 15.8 µM (active).

Take `C[C@]12C=CC(=O)C=C1CC[C@@H]1[C@@H]2C(=O)C[C@@]2(C)[C@H]1CC[C@]2(O)C(=O)CO`: the “activity change, negative = inhibition” value was 7.63%.

Turning to `CCOC(=O)CCc1c(C)c2ccc(OCc3nn[nH]n3)c(C)c2oc1=O`, the Potency is 25.1 µM (active).

Regarding `Cc1cc2c(cc1C)NC1=C(N2)O[C@H](c2c[nH]c3ccc(COc4ccccc4)cc23)C1=O`, the activity change, negative = inhibition is 0.634% [at 11.4 µM].

Turning to `C[C@@H](C(=O)Nc1ccc2ccccc2c1)[C@@H]1C[C@@]1(C)[C@@H](NC(=O)c1cccnc1)c1ccccc1`, the “activity change, negative = inhibition” value was 3.59%.

As to `COc1ccc(C[C@H](N)C(=O)N[C@@H]2[C@H](O)[C@H](n3cnc4c(N(C)C)ncnc43)O[C@@H]2CO)cc1`, the activity change, negative = inhibition was -1.06% [at 25.6 µM].

Take `CC1CCN(C(=O)CSc2ccc3nnc(-c4cccc(F)c4)n3n2)CC1`: the “activity change, negative = inhibition” value is 1.29%.

As for `CCOCCCNC(=O)c1c[nH]c2cc(C)ccc2c1=O`, the “activity change, negative = inhibition” value was -1.39%.

As for `O=C(O)c1ccc(-n2cccc2)cc1O`, the “activity change, negative = inhibition” value is -14.7%.

As to `O=C(NCc1ccccc1)[C@H]1C[C@@H]1[C@H](NP(=O)(c1ccccc1)c1ccccc1)c1ccccc1`, the “activity change, negative = inhibition” value is -0.196%.

Consider `Cc1cccc(-n2c(N)c(C(=O)N3CCN(C)CC3)sc2=S)c1`, for which the Potency is 0.631 µM (active).

`CS(=O)(=O)Nc1cccc(-c2cncnc2Nc2ccccc2)c1`: the “activity change, negative = inhibition” value was -11.2%.

Regarding `CS(=O)(=O)N1CCC2(CCN(c3ccncc3)CC2)CC1`, the “activity change, negative = inhibition” value was 2.81%.

In the case of `Nc1cc(=O)nc(SCc2ccccc2)n1Cc1ccco1`, the “activity change, negative = inhibition” value is -3.38%.

Take `COc1ccc(-c2nnc(SCC(=O)c3cccs3)o2)c(OC)c1`: the “activity change, negative = inhibition” value is 16.5%.

For `c1ccc(CSc2nnc(-c3ccco3)n2Cc2ccccc2)cc1`, the “activity change, negative = inhibition” value is 6.77%.

Regarding `O=C1C[C@@H](O)[C@@H](O)[C@H]2[C@@H]3C(=O)N(Cc4ccc5c(c4)OCO5)C(=O)[C@@H]3CC[C@H]12`, the activity change, negative = inhibition was -4.62% [at 11.4 µM] and -11.5% [at 11.4 µM].

On to `CCOc1c(OC)cc(C2C(C#N)=C(N)Oc3n[nH]c(-c4ccncc4)c32)cc1OC` (configuration not stated), for which the Potency was 10 µM (active).

With `CCN1C(=O)/C(=C\N2CCN(c3ccccc3)CC2)SC1=S`, the “activity change, negative = inhibition” value is -0.798%.

Turning to `CO[C@H]1COC(=O)CCC[C@@H](C)[C@H](OC)COC(=O)[C@@H](C)NC(=O)C/C=C\[C@@H]1C`, the activity change, negative = inhibition was 7.05% [at 11.4 µM].

For `COc1ccc(CC(=O)Nc2ccc(-c3nnc(-c4ccc(C)cc4)o3)cc2)cc1`, the Potency was 0.251 µM (active).

With `Cc1ccc(OCC(=O)Nc2ccc(-c3nnc(-c4ccco4)o3)cc2)cc1`, the “activity change, negative = inhibition” value was 13.8%.

For `CC(C)C[C@@H](CC(=O)N[C@@H](CCC(=O)O)CC(=O)O)NC(=O)[C@@H]1CCCC[C@H]1NC(=O)C[C@@H](NC(=O)C[C@H](CO)NC(=O)[C@@H]1CCCC[C@H]1N)C(C)C`, the “activity change, negative = inhibition” value is -24.3%.

On to `O=C(O)/C(=C/c1c(C(=O)O)[nH]c2cc(Cl)cc(Cl)c12)c1ccccc1`, for which the “activity change, negative = inhibition” value is -3.85%.

As for `COc1ccc(C(=O)N2CCC[C@@]3(CCN(C(=O)NC(C)C)C3)C2)cc1`, the “activity change, negative = inhibition” value is -3.04%.
